A number with no mark means an inactive call. The source made the active and inactive calls.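 The calls were made as follows, unless noted: active = mean inhibition above 46.5%, the solvent-only control mean plus 3 SD; inactive = the rest.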

The test system of experiment [1] is transactivating tegument protein VP16 (Human herpesvirus 1). The experiment in a line: compounds suppressing VP16-driven luciferase signal – cell-based, luminescence, single concentration, counter-screen for SRC2 inhibitor project (AID 652007; in the data active = inhibition above about 36%). The note with it: cell-based VP16 transactivation luciferase reporter, at 8.9 µM, hits give high values.
Experiment [2] deals with Nuclear receptor coactivator 2 (Homo sapiens) (UniProt Q15596). The experiment in a line: inhibition of GAL4-SRC2 driven luciferase expression – cell-based, luminescence, HEK293, triplicate, confirmation (AID 652008).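 Also: 0% = DMSO-treated cells and 100% = Gossypol at 36 µM.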 The note with it: HEK293 GAL4-SRC2 luciferase reporter, at 8.9 µM, hits give high values. (In general: In a reporter assay the amount or activity of a reporter protein is the signal.)
Nuclear receptor coactivator 2 (Homo sapiens), sequence (Q15596 whole entry, looked up, the tested form may be a part): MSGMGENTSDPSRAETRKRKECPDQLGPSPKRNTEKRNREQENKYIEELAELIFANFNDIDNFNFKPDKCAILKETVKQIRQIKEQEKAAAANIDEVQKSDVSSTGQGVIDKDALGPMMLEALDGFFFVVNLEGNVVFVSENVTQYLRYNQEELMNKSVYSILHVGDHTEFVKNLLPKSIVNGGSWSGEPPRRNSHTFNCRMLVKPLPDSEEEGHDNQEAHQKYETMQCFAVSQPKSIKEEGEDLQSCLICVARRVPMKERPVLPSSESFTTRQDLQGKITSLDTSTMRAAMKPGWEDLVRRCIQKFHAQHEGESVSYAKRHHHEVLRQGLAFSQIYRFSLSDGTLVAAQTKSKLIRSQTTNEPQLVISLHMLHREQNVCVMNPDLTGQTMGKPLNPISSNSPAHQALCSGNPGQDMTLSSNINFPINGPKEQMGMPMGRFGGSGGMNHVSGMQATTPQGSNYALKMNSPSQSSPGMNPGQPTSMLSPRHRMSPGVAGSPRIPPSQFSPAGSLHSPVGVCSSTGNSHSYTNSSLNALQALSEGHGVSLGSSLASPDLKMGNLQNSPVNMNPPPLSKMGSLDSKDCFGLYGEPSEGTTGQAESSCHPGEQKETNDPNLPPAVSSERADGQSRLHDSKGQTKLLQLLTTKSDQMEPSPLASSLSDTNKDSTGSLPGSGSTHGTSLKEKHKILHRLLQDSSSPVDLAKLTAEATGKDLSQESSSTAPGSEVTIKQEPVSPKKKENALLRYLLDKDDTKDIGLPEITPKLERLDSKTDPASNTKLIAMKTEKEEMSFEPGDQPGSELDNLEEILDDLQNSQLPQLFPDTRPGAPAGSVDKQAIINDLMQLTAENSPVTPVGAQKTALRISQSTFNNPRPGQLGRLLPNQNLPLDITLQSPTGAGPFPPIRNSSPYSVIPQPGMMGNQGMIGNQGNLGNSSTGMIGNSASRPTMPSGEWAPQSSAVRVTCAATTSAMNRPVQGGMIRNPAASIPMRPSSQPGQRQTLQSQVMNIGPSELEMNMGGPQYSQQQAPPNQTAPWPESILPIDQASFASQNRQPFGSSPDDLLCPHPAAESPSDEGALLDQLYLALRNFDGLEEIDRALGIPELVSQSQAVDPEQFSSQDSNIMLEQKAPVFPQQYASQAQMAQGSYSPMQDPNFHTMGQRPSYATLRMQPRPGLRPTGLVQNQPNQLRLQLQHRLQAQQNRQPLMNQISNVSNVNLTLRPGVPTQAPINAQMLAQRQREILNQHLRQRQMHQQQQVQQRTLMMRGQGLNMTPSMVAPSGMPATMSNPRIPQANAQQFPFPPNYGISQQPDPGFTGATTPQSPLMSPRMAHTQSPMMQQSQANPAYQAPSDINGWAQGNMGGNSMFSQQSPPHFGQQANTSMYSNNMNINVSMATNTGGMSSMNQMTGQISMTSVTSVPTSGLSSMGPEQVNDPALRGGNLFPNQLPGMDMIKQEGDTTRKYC

Usually inhibition stands for the change of the read-out against control, counted positive when it falls. With `CCCN1C2CCCC1CC(NC(=O)c1cccc(Cl)c1)C2` (stereo not drawn), the inhibition is 4.37% in experiment [1] and 40.8% in experiment [2].

Regarding `COC(=O)c1ccc(/C=C2/SC(=S)N(CCCC(=O)Nc3ccc(O)cc3)C2=O)cc1`, the inhibition in experiment [1] was 15.8%; in experiment [2], 7.74%.

As to `COc1ccccc1C(=O)NCc1ccc(-c2nc3ccccc3s2)cc1`, the inhibition in experiment [1] was -14%; in experiment [2], 22.1%.

For `CC1(C(=O)NS(=O)(=O)Cc2ccccc2C(F)(F)F)CCN1C(=O)c1ccco1` (stereo not drawn), the inhibition is 0.06% in experiment [1] and -19.7% in experiment [2].

With `CC1CC(C)(C)Nc2ccc(OC(=O)c3ccco3)cc21` (stereo not drawn), the inhibition in experiment [1] is -46.6%; in experiment [2], 46.8% (active).

On to `O=S(=O)(Cc1ccccc1Cl)NCCc1ccc(F)cc1`, for which the inhibition in experiment [1] is -11.3%; in experiment [2] it was -1.95%.

For the compound `CCS(=O)(=O)c1ncc(Cl)c(C(=O)Nc2ccc(S(=O)(=O)N(C)c3ccccc3)cc2)n1`, the inhibition in experiment [1] is 65.2% (active); in experiment [2], 98% (active).

Take `COc1ccc(N2CCN(C(=O)CCCCCn3c(=S)[nH]c4ccc(N5CCOCC5)cc4c3=O)CC2)cc1`: the inhibition in experiment [1] is -3.27%; in experiment [2], -4.46%.

Take `Cc1cc(N)ccc1-n1nc2ccccc2n1`: the inhibition in experiment [1] is -7.48%; in experiment [2] it was 3.06%.

In the case of `COc1ccc2ccc(O)c(CN3CCN(S(=O)(=O)c4cccc(C(F)(F)F)c4)CC3)c2c1`, the inhibition was 6.66% in experiment [1] and -14% in experiment [2].

Take `COc1ccccc1N1CCN(C(CNC(=O)c2ccco2)c2cccnc2)CC1` (stereo not drawn): the inhibition in experiment [1] was -7.16%; in experiment [2], -4.45%.

Take `COc1cc(Nc2nc(-c3ccccc3)c3cc(C)ccc3n2)cc(OC)c1OC`: the inhibition was 6.86% in experiment [1] and 10.7% in experiment [2].

On to `COc1ccc(NC(=O)c2cccc(N3C(=O)c4cccc([N+](=O)[O-])c4C3=O)c2)cc1`, for which the inhibition in experiment [1] is -32.3%; in experiment [2], -27.1%.

As to `CC(C)CCSc1nc(N)c(C#N)cc1C#N`, the inhibition in experiment [1] was -75.7%; in experiment [2], 17.8%.

The values are drawn from PubChem BioAssay.
